Measurements: publication PMC7862700, “An all-to-all approach to the identification of sequence-specific readers for epigenetic DNA modifications on cytosine”

Columns and labels:
Experiment in all cases: DAPPL (digital affinity profiling via proximity ligation, sequencing); 10 mM Tris-HCl pH 7.5, 50 mM NaCl, 1 mM DTT, 4% glycerol, room temperature, 30 min; GST-TFs on glutathione beads, 16-mer random dsDNA library, 0.1% formaldehyde crosslink after washing; high values mean tight binding
[1] = target: T1, FLI1 (Homo sapiens, UniProt Q01543 1-452); details: protein: recombinant; tags: N-terminal GST; dsDNA, one strand shown
T1 sequence: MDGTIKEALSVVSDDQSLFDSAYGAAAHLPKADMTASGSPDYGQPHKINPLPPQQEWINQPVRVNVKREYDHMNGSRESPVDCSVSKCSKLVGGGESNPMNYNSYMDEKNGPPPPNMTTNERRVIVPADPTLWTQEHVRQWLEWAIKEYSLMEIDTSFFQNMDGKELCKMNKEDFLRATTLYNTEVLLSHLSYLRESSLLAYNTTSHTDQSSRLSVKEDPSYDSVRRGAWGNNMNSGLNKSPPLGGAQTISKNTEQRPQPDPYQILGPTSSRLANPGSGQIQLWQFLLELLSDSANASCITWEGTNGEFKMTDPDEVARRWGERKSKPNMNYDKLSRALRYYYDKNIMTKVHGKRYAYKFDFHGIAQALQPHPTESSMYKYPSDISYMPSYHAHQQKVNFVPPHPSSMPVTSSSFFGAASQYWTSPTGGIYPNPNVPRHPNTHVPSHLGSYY
Outline: (§1)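 Sequencing on an Illumina NextSeq500 followed washing, crosslinking with 0.1% formaldehyde, proximity ligation (BsaI/T4 ligase, 1 h, 37 °C) and PCR amplification of pools that had been incubated for 30 min at room temperature with 200 nmole of a random double-stranded 16-mer DNA library in Tris/NaCl/DTT/glycerol buffer. Each pool held DNA-barcoded human transcription factors, expressed in yeast as GST fusions and captured on glutathione beads, plus a tag-only sample. Binding signal is a hexamer's read frequency for a factor divided by its frequency in the tag-only sample.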

[2] = target: T2, ELK1 (Homo sapiens, UniProt P19419 1-428); details: protein: recombinant; tags: N-terminal GST; dsDNA, one strand shown
T2 sequence: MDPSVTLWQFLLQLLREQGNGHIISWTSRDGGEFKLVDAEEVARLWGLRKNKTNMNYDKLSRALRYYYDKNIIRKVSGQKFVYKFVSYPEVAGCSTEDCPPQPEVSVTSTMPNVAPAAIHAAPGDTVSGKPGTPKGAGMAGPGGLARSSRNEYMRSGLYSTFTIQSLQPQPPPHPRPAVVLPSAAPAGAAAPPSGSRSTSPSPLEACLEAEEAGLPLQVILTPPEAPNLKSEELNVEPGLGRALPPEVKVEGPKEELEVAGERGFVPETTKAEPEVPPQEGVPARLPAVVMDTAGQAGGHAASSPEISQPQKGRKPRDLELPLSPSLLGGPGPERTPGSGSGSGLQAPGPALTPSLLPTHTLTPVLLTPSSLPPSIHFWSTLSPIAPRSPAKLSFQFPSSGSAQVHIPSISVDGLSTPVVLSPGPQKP
Outline: as §1

[3] = target: T3, GABPA (Homo sapiens, UniProt Q06546 1-454); details: protein: recombinant; tags: N-terminal GST; dsDNA, one strand shown
T3 sequence: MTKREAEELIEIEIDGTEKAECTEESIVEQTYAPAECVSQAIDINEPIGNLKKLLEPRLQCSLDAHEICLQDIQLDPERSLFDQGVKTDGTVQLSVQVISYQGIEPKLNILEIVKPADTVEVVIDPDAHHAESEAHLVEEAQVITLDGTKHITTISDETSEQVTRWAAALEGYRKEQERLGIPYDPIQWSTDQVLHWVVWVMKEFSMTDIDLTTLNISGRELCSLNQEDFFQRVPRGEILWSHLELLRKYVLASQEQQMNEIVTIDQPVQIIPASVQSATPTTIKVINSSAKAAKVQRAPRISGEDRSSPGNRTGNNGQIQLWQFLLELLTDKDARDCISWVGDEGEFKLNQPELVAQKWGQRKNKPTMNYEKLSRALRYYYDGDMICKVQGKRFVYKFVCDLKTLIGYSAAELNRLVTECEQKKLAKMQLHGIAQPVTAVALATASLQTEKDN
Outline: as §1

[4] = target: T4, ERG (Homo sapiens, UniProt P11308 1-479); details: protein: recombinant; tags: N-terminal GST; dsDNA, one strand shown
T4 sequence: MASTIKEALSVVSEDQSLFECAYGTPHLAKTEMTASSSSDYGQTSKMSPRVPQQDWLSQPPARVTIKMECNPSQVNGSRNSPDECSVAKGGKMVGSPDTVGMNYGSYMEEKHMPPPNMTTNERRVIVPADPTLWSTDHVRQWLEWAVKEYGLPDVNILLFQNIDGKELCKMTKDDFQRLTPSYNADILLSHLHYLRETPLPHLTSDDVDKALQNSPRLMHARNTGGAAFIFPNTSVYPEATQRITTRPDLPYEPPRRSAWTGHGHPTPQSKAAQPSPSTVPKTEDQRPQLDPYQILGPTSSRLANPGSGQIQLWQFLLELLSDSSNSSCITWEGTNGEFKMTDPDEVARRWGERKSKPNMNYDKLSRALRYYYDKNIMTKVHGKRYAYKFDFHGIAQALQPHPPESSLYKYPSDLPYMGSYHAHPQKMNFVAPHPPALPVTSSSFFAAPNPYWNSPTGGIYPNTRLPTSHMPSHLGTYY
Outline: as §1

[5] = target: ELF1 (Homo sapiens, UniProt P32519 1-619); details: protein: recombinant; tags: N-terminal GST; dsDNA, one strand shown
Outline: as §1

[6] = target: T5, EHF (Homo sapiens, UniProt Q9NZC4 1-300); details: protein: recombinant; tags: N-terminal GST; dsDNA, one strand shown
T5 sequence: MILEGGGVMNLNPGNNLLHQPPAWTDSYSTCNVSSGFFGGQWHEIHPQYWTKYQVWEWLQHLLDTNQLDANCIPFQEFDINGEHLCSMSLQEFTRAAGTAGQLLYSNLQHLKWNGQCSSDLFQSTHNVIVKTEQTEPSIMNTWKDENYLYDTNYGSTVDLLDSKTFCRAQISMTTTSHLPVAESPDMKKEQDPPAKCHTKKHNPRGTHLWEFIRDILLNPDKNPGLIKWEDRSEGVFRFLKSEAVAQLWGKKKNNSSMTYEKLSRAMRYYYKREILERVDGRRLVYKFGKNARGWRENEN
Outline: as §1

[7] = target: SPI1 (Homo sapiens, UniProt P17947 1-270); details: protein: recombinant; tags: N-terminal GST; dsDNA, one strand shown
Outline: as §1

[8] = target: SPIB (Homo sapiens, UniProt Q01892 1-262); details: protein: recombinant; tags: N-terminal GST; dsDNA, one strand shown
Outline: as §1

[9] = target: T6, ELK3 (Homo sapiens, UniProt P41970 1-407); details: protein: recombinant; tags: N-terminal GST; dsDNA, one strand shown
T6 sequence: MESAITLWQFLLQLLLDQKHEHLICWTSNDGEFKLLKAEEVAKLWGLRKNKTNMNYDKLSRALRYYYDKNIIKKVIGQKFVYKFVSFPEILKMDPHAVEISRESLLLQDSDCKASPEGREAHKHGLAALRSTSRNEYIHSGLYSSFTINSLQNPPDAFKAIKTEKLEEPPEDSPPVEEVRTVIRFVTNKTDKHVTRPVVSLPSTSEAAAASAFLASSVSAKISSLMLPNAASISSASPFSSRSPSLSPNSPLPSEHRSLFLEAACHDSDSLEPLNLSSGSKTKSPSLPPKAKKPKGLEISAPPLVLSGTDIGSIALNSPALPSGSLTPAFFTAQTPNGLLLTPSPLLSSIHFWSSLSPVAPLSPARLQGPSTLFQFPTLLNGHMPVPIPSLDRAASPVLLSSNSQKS
Outline: as §1

[10] = target: T7, FEV (Homo sapiens, UniProt Q99581 1-238); details: protein: recombinant; tags: N-terminal GST; dsDNA, one strand shown
T7 sequence: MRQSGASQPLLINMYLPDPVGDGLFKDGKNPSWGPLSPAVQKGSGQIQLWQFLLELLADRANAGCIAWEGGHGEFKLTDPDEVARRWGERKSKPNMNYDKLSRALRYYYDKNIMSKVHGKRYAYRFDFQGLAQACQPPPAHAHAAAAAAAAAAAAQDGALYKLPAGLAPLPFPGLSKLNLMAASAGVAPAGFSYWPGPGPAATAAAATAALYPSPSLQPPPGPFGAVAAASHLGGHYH
Outline: as §1

[11] = target: ETV5 (Homo sapiens, UniProt P41161 1-510); details: protein: recombinant; tags: N-terminal GST; dsDNA, one strand shown
Outline: as §1

[12] = target: HSF1 (Homo sapiens, UniProt Q00613 1-529); details: protein: recombinant; tags: N-terminal GST; chain copies: 3; dsDNA, one strand shown
Outline: as §1

[13] = target: T8, SPIC (Homo sapiens, UniProt Q8N5J4 1-248); details: protein: recombinant; tags: N-terminal GST; dsDNA, one strand shown
T8 sequence: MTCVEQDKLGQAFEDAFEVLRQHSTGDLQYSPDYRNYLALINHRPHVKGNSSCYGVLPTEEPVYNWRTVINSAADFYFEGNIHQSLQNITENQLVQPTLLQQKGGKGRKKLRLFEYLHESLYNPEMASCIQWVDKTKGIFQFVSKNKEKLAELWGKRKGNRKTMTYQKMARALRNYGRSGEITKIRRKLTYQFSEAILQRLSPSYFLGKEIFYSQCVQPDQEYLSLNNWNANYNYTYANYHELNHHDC
Outline: as §1

[14] = target: ELF4 (Homo sapiens, UniProt Q99607 1-663); details: protein: recombinant; tags: N-terminal GST; dsDNA, one strand shown
Outline: as §1

[15] = target: T9, ELK4 (Homo sapiens, UniProt P28324-2 1-405); details: protein: recombinant; tags: N-terminal GST; dsDNA, one strand shown
T9 sequence: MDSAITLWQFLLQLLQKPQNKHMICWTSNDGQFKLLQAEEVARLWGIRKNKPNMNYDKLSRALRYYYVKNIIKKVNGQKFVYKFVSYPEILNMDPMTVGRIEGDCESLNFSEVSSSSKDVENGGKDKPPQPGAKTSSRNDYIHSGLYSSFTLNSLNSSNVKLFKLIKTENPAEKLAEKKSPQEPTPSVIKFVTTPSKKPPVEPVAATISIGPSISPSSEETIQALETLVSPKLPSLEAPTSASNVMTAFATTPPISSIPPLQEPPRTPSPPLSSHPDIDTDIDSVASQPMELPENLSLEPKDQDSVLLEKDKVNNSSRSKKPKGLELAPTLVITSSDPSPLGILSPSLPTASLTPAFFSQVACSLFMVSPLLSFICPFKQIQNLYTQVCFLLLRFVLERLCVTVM
Outline: as §1

[16] = target: T10, ETV2 (Homo sapiens, UniProt O00321 1-342); details: protein: recombinant; tags: N-terminal GST; dsDNA, one strand shown
T10 sequence: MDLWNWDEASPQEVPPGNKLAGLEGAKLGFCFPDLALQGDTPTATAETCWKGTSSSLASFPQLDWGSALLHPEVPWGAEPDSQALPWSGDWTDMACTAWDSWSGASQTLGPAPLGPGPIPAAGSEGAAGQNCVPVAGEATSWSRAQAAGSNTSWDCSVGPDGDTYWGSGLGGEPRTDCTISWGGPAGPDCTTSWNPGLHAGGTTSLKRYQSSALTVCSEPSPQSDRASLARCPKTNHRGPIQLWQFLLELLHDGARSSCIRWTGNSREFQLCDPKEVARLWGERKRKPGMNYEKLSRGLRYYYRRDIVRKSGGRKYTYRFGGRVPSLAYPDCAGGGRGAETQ
Outline: as §1

[17] = target: T11, ELF3 (Homo sapiens, UniProt P78545 1-371); details: protein: recombinant; tags: N-terminal GST; dsDNA, one strand shown
T11 sequence: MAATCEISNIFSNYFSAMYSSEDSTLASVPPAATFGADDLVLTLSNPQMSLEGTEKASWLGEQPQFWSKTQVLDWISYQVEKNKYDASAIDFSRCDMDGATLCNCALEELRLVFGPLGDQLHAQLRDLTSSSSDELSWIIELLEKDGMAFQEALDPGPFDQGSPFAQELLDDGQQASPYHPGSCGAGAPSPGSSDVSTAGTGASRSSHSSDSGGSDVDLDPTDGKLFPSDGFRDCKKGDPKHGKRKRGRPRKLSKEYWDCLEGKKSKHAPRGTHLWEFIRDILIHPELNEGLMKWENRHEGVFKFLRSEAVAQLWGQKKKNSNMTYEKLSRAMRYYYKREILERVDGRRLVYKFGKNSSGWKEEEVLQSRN
Outline: as §1

[18] = target: CRX (Homo sapiens, UniProt O43186 1-299); details: protein: recombinant; tags: N-terminal GST; dsDNA, one strand shown
Outline: as §1

[19] = target: ETV1 (Homo sapiens, UniProt P50549 1-477); details: protein: recombinant; tags: N-terminal GST; dsDNA, one strand shown
Outline: as §1

Chain of CRX (O43186 whole entry): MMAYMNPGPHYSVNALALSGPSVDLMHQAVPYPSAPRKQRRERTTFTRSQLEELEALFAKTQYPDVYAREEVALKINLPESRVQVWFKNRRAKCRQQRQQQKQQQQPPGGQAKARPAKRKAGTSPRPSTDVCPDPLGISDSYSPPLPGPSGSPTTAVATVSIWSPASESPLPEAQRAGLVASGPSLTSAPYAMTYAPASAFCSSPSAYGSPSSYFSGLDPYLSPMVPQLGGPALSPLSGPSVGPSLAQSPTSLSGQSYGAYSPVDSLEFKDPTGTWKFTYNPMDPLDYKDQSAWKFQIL
Chain of ETV5 (P41161 whole entry): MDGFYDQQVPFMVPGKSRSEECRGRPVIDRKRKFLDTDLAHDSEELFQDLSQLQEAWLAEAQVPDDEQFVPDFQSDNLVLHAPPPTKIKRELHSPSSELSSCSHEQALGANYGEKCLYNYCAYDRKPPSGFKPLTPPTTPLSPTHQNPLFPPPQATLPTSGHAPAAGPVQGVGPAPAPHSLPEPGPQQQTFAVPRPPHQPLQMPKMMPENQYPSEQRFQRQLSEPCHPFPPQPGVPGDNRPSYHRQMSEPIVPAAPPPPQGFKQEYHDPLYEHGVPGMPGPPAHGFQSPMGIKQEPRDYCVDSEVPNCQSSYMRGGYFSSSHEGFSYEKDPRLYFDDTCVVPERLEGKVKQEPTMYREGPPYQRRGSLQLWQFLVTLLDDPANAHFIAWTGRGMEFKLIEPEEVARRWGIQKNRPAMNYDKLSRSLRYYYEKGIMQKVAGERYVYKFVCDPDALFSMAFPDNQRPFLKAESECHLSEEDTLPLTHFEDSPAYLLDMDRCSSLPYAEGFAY
Chain of SPIB (Q01892 whole entry): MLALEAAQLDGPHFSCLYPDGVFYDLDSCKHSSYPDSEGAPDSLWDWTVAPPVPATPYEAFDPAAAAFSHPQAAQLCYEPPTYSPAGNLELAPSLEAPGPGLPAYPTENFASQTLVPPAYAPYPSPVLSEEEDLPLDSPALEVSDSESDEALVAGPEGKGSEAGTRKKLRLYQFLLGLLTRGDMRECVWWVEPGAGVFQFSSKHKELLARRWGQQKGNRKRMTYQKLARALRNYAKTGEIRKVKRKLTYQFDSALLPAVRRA
Chain of ELF4 (Q99607 whole entry): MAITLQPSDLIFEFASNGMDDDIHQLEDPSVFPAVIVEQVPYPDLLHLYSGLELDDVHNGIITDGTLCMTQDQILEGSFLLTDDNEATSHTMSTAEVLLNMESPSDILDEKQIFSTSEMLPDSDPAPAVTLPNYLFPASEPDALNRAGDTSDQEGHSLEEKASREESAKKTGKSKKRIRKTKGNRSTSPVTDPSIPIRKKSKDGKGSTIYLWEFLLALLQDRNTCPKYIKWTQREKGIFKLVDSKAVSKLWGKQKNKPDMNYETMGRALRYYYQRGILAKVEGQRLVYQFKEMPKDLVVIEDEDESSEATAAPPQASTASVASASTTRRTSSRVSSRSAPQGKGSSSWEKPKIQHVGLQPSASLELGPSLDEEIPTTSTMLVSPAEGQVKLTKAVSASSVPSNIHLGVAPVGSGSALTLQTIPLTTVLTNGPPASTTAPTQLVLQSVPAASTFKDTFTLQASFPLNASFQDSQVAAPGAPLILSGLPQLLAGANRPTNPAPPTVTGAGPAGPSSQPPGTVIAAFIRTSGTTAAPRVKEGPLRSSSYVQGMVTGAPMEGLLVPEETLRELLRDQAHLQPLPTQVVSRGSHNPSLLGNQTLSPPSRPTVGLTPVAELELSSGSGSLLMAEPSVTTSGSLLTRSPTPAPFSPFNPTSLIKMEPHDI
Chain of HSF1 (Q00613 whole entry): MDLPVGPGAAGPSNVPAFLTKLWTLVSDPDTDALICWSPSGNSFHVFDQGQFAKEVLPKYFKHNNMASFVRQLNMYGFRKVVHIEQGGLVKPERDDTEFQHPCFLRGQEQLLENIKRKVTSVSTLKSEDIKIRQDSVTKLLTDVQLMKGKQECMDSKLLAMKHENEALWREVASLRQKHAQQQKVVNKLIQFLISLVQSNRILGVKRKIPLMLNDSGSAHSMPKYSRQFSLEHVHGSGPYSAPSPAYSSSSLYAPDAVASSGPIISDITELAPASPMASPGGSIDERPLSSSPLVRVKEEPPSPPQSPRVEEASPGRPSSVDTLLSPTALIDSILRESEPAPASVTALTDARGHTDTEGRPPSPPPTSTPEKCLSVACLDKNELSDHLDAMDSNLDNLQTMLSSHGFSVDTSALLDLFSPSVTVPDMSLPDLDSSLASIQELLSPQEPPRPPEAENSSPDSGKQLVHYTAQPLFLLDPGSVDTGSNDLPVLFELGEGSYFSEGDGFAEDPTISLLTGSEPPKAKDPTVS
Chain of ELF1 (P32519 whole entry): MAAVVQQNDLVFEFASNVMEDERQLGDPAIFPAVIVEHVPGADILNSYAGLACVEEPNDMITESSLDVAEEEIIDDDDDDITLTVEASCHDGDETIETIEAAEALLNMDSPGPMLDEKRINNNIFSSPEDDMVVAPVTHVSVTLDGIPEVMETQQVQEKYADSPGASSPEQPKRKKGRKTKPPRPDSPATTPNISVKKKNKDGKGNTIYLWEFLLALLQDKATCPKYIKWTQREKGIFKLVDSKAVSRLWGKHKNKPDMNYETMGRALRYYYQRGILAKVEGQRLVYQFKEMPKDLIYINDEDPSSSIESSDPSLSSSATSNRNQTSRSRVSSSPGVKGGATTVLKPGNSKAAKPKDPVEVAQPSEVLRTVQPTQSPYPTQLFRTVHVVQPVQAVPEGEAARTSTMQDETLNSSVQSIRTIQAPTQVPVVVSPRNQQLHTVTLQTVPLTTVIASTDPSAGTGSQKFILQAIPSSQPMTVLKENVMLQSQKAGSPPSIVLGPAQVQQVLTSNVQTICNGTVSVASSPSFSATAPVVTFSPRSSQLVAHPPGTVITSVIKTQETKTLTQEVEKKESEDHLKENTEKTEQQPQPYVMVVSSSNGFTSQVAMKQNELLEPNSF
Chain of ETV1 (P50549 whole entry): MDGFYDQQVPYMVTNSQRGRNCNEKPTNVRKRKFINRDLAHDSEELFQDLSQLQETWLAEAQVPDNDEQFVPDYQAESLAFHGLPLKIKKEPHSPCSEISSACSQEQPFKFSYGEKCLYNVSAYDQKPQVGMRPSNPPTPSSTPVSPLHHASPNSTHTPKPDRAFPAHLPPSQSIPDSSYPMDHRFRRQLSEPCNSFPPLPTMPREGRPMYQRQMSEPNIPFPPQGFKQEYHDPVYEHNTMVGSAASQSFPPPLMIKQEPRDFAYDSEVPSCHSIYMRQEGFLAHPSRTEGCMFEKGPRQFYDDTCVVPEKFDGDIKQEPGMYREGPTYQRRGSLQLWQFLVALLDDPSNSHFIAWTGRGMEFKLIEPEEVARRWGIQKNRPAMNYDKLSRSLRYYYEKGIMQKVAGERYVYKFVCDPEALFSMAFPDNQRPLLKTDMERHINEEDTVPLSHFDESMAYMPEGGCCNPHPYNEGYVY

CGTTTC
binding signal [1]: 1.76 fold enrichment (6-mer frequency, TF over GST control)
binding signal [2]: 1.68 fold enrichment (6-mer frequency, TF over GST control)
binding signal [3]: 1.69 fold enrichment (6-mer frequency, TF over GST control)
binding signal [4]: 1.98 fold enrichment (6-mer frequency, TF over GST control)
binding signal [5]: 1.71 fold enrichment (6-mer frequency, TF over GST control)
binding signal [6]: 1.83 fold enrichment (6-mer frequency, TF over GST control)
binding signal [7]: 1.79 fold enrichment (6-mer frequency, TF over GST control)
binding signal [8]: 1.75 fold enrichment (6-mer frequency, TF over GST control)
binding signal [9]: 1.72 fold enrichment (6-mer frequency, TF over GST control)
binding signal [10]: 1.98 fold enrichment (6-mer frequency, TF over GST control)
binding signal [11]: 1.72 fold enrichment (6-mer frequency, TF over GST control)
binding signal [12]: 1.24 fold enrichment (6-mer frequency, TF over GST control)
binding signal [13]: 1.77 fold enrichment (6-mer frequency, TF over GST control)
binding signal [14]: 1.8 fold enrichment (6-mer frequency, TF over GST control)
binding signal [15]: 1.65 fold enrichment (6-mer frequency, TF over GST control)
binding signal [16]: 1.41 fold enrichment (6-mer frequency, TF over GST control)
binding signal [17]: 1.72 fold enrichment (6-mer frequency, TF over GST control)
binding signal [18]: 1.06 fold enrichment (6-mer frequency, TF over GST control)
binding signal [19]: 1.61 fold enrichment (6-mer frequency, TF over GST control)
